# Records with an inconclusive call do not appear. The source made the active and inactive calls. Calls follow the shape of the dose curve; as a rule, active = well fitted cell-killing curve with a large enough effect; inconclusive = small, poorly fitted or top-dose-only effect, or effect the other way; inactive = no such curve, though single readings can be large or run the other way.
# Tested on: HeLa
# Experiment: Confirmatory qHTS for gynecologic anti-cancer compounds from libraries of approved drugs and bioactive compounds; also: nearly all actives have a fitted effect of over 55% in size
# Details: gynecologic cancer cell panel viability, ATPlite luminescence, 48 h; series mostly up to 57.6 µM
# Method in brief: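 Cells (1,000/well) were plated, left 16 h at 37 C/5% CO2, then given compound at 11 concentrations (1:3) from 57.5 uM to 0.977 nM for 48 h. ATPlite luminescence after 15 min at room temperature gave IC50 values.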
# Potency is read from the fitted curve at half-maximal effect.
row,Compound,Potency
1,NC(=O)c1cnc(-c2ccc(C3(N)CCC3)cc2)c(-c2ccccc2)c1,30.6 µM (active)
2,O=C(CCCCCCC(=O)Nc1ccccc1)NO,3.43 µM (active)
3,NS(=O)(=O)c1ccc(Nc2nc(OCC3CCCCC3)c3[nH]cnc3n2)cc1,24.3 µM (active)
4,COc1cc(Nc2ncc(F)c(Nc3ccc4c(n3)N(COP(=O)(O)O)C(=O)C(C)(C)O4)n2)cc(OC)c1OC,1.72 µM (active)
5,COc1cc(Nc2ncc3c(n2)-c2ccc(Cl)cc2C(c2c(F)cccc2OC)=NC3)ccc1C(=O)O,0.685 µM (active)

# From PubChem BioAssay AID1345085 (National Center for Advancing Translational Sciences (NCATS), 2018)
